RTF Ca sens inh = cardiac RTF calcium desensitization | P19429+P45379 | IANBD-labeled cardiac RTF, Ca2+ fluorescence | inhibition, % at 7.15 µM | hit rate 0.12% among 340,000 | AID 493244;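 active = inhibition above the mean inhibition of all tested compounds plus 3 SD, cut at about 17% in these data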;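 also: assay run at fixed EC70 calcium of 1.6 mM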
C-LANA FP = inhibitors of KSHV LANA C-terminal domain DNA binding | MBP-C-LANA/FAM-LBS DNA binding, fluorescence polarization | inhibition, % at 9 µM | AID 504423 | hit rate 0.078% among 340,000;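 active = highest replicate inhibition at or above 60% at 9 µM, even if other replicates fall short; inactive = all replicates below 60% inhibition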
Keap1 Nrf2 FP = inhibitors of human Keap1-Nrf2 protein-protein interaction; Q14145; Keap1 Kelch-Nrf2 peptide fluorescence polarization, 1536-well; inhibition, % at 9.4 µM; hit rate 0.15% among 340,000; AID 504523; in the data active = inhibition above about 12%;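 also: human Keap1 Kelch domain with fluorescein labeled Nrf2 9mer peptide probe; higher means more block of Keap1 binding to Nrf2 peptide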
LANA-H2B inh = blocks KSHV LANA binding to histone H2A/H2B. cell-free LANA-H2A/H2B peptide, fluorescence polarization. Q9QR71. inhibition, % (concentration not given with the values). AID 2629. hit rate 0.6% among 320,000; in the data active = inhibition mostly above about 10%, no sharp cut-off; inactive = mostly below about 6.7%
RTF Ca sens act = increases calcium sensitivity of human cardiac regulated thin filaments; P19429+P45379; IANBD-labeled TnC RTF fluorescence at EC20 calcium; 0% EC20 calcium, 100% full calcium; activation, % at 7.2 µM; hit rate 0.24% among 340,000;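 active = activation above the mean over all tested compounds plus 3 SD, cut at about 30% in these data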;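 also: rise in fluorescence read as greater calcium sensitivity of cardiac thin filaments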
Large screens that a line does not name were inactive; ! = not active in a repeat. Hits are enriched below; roughly 0.98% of the tested compounds scored in any of these assays.

CCOC(=O)CSc1nc(N2CCOCC2)c2c(c1C#N)CC(C)(C)N(C)C2	LANA-H2B inh 15
CCCCCCCCCCCCCCCC(=O)Nc1ccn(C2OC(CO)C(O)C2O)c(=O)n1 (stereo not given)	none (no result: LANA-H2B inh)
Cc1cc(S(=O)(=O)Cc2noc(-c3c(C)noc3C)n2)c(C)cc1Cl	none
O=C(Cc1ccc2ccccc2c1)Nc1ccccc1Br	LANA-H2B inh 39
NNc1ncnc2c1cnn2-c1ccccc1	LANA-H2B inh 26
CCOC(=O)c1ccc(S(=O)(=O)N2CCN(c3ccccn3)CC2)cc1	none
CC(=O)NC(Cc1cccc(C)c1)C(=O)NC1CCN(S(=O)(=O)c2ccccc2)CC1 (stereo not given)	LANA-H2B inh 13
CNC(=O)/C(C#N)=C/c1cn(CC(=O)OC)c2ccccc12	none
CN(CC(=O)Nc1c(Cl)cccc1Cl)C(=O)c1ccc(NS(=O)(=O)c2ccc3[nH]c(=O)[nH]c3c2)cc1	none (no result: LANA-H2B inh)
CCOc1ccc(S(=O)(=O)N2CCOCC2)cc1NC(=O)CN1C(=O)NC(C)(c2ccc(C)cc2)C1=O (stereo not given)	none (no result: LANA-H2B inh)
Cc1ccccc1C1CC(=O)Oc2cc(O)ccc21 (stereo not given)	RTF Ca sens act 39 (no result: LANA-H2B inh)
O=C(CCNC(=O)c1ccc([N+](=O)[O-])cc1)Nc1cccc(S(=O)(=O)N2CCCCCC2)c1	LANA-H2B inh 12
O=C(Nc1sc(-c2ccccc2)cc1C(=O)O)c1ccccc1	none
CCOc1c(Cl)cc(C2NC(=O)NC(C)=C2C(=O)NCc2ccccc2)cc1OC (stereo not given)	none
Cc1ccccc1N(C(=O)CCC(=O)Nc1ccccn1)C(C(=O)NC(C)C)c1ccc(F)cc1 (stereo not given)	none
O=C(O)[C@H](Cc1ccccc1)NC(=O)N1CCN(c2ccccc2)CC1	none
COC(=O)Cn1cc(/C=C/c2cc[n+](C)cc2)c2ccccc21	RTF Ca sens act 86
COc1cccc(C2=CC(=O)C(C(C)(C)C)N2C(C)(C)C)c1 (stereo not given)	none (no result: LANA-H2B inh)
CCCC(=O)O[C@]1(C(=O)COC(C)=O)CC[C@H]2[C@@H]3C[C@H](F)C4=CC(=O)C=C[C@]4(C)[C@@]3(F)[C@@H](O)C[C@@]21C	LANA-H2B inh 22!
Cc1c(NC(=O)C(C)OC(=O)c2ccc([N+](=O)[O-])cc2Cl)c(=O)n(-c2ccccc2)n1C (stereo not given)	none (no result: LANA-H2B inh)
CCOC(=O)CN1C=C(c2ccc3ccccc3n2)C(C[N+](=O)[O-])c2ccccc21 (stereo not given)	RTF Ca sens act 36
CCOC(=O)c1ccccc1-n1nnnc1C	RTF Ca sens act 124
COc1ccc(NC(=O)CC2(CC(=O)O)CCCC2)cc1	none
COc1ccc(N(CC(=O)N/N=C/c2cc(Br)c(C)o2)S(=O)(=O)c2ccc(NC(C)=O)cc2)cc1	LANA-H2B inh 25
Cc1ccc2nc(/C(C#N)=C/c3ccc(-c4ccccc4C(=O)O)o3)[nH]c2c1	none
CC(C)(C)C(=O)/C=c1\s/c(=C\c2ccc(-c3ccc([N+](=O)[O-])cc3)o2)c(=O)n1CC(=O)NC(N)=O	RTF Ca sens act 54
CC(NC(=O)COC(=O)c1ccc([N+](=O)[O-])o1)c1ccccc1 (stereo not given)	C-LANA FP 108
CC(CC(=O)N1CCN(S(=O)(=O)c2ccc([N+](=O)[O-])cc2)CC1)c1ccccc1 (stereo not given)	none
c1ccc(CNc2ccc(N3CCOCC3)cc2)cc1	LANA-H2B inh 17
O=C(CCC(=O)N1CCOCC1)NCc1cccc(C(F)(F)F)c1	LANA-H2B inh 22
CN(C)/C(=N\S(=O)(=O)c1ccccc1)c1ccc(F)cc1	LANA-H2B inh 15.5
O=C1CCc2cc(OCCCCc3nnnn3C3CCCCC3)ccc2N1	LANA-H2B inh 33
Cc1ccc(/C(N)=N/OC(=O)C(C)c2ccc([N+](=O)[O-])cc2)cc1 (stereo not given)	LANA-H2B inh 17
COc1ccc(C)c2sc(NC(=O)CCS(=O)(=O)c3ccccc3)nc12	LANA-H2B inh 103
C=C1CC(Cn2cc(Br)c(=O)[nH]c2=O)(c2ccc(-c3ccccc3)cc2)OC1=O (stereo not given)	none (no result: LANA-H2B inh)
COc1ccc(S(=O)(=O)N2CCN(CC(=O)Nc3ccc(C)c(F)c3)CC2)cc1	none (no result: LANA-H2B inh)
Cc1cc(C)c(S(=O)(=O)N2CCC(C(=O)NCc3ccco3)CC2)c(C)c1	none
C/C(=N\OC(=O)C1CC1)C1CC1c1ccc(F)cc1 (stereo not given)	none
Cc1ccc(S(=O)(=O)NC2CC(C)(C)NC(C)(C)C2)c(C)c1C	none
CC1CN(CC(=O)Nc2ccc([N+](=O)[O-])cc2Br)CC(C)O1 (stereo not given)	LANA-H2B inh active
O=c1[nH]c(=O)n(C2OC(CO)C(O)C2O)cc1N1CCOCC1 (stereo not given)	none (no result: LANA-H2B inh)
COc1ccc(N2CCN(C(=O)C3CCCN(S(=O)(=O)c4ccc(F)cc4)C3)CC2)cc1 (stereo not given)	none
CCC(=O)c1ccc(CCCCCC(=O)O)s1	none
COc1cccc(NC(=O)COC(=O)CCC2CCCC2)c1	none
N#CC1(NC(=O)Cn2ncc(Cl)c(Cl)c2=O)CCCCC1	none
Cc1cccc(N=Cc2[nH]c3ccc(Br)c(Cl)c3c2O)c1	RTF Ca sens act 63
CC(C)(C)c1ccc(Cn2c(=N)n(CC(O)c3ccco3)c3ccccc32)cc1 (stereo not given)	LANA-H2B inh 18
COc1ccc(-c2c3c(=O)n(C)c(=O)n(C)c3cn2-c2cc(OC)ccc2OC)cc1	none
CNCCCCOc1ccccc1Cc1ccccc1	none (no result: RTF Ca sens inh, C-LANA FP, Keap1 Nrf2 FP, RTF Ca sens act)
Cc1cc(SCC(=O)N2CCN(C(=O)c3ccco3)CC2)c(C)cc1Br	LANA-H2B inh 45
N=c1c(S(=O)(=O)c2ccc(Cl)cc2)cc2c(=O)n3ccccc3nc2n1C1CCCCC1	Keap1 Nrf2 FP 25
Cc1ccc(NC(=O)CN(C)C(=O)c2ccc(NS(=O)(=O)c3ccc4[nH]c(=O)[nH]c4c3)cc2)cc1	LANA-H2B inh 29
O=C1c2ccccc2C(=O)N1CC(O)Cn1nnc2ccccc21 (stereo not given)	none
CCc1sc(C(=O)Nc2ccccc2N2CCOCC2)cc1C	none
CC(C)CN(C(=O)COC(=O)c1cc2ccccc2cc1O)c1c(N)n(Cc2ccccc2)c(=O)[nH]c1=O	none (no result: LANA-H2B inh)
C=CCNC(=S)NNC(=O)c1ccc(OCC(C)C)cc1	LANA-H2B inh 19
COC(=O)C(Cc1ccccc1)NC(=O)CCC(=O)NC(C)CCc1ccccc1 (stereo not given)	LANA-H2B inh 14
Cc1cc(=O)oc2c(C)c(OCC(=O)N3CCN(c4cccc(Cl)c4)CC3)ccc12	none
CC(C)NC(=O)NC(=O)COC(=O)c1ccc(F)cc1F	none (no result: LANA-H2B inh)
Cn1cc(/C=C2\SC(=S)N(NC(=O)c3ccccc3)C2=O)c2ccccc21	RTF Ca sens act 70.2
OCCC1CN(CCCc2ccccc2)CCN1Cc1ccc(F)cc1 (stereo not given)	none
O=C(O)CP(=O)(O)O	LANA-H2B inh 7.2
CC(=O)c1ccc(OCc2cc(C(=O)NC3CCCCC3)no2)cc1	none
COc1ccc(Cl)cc1C(=O)OCC(=O)N(CC(C)C)c1c(N)n(Cc2ccccc2)c(=O)[nH]c1=O	none
C=CCn1c(-c2ccc(Cl)cc2)cnc1SC(C)C(=O)NC(N)=O (stereo not given)	none
COCCCNC(=O)CCCn1c(=O)c2ccccc2n(Cc2cccc([N+](=O)[O-])c2)c1=O	none
O=C(COC(=O)c1ccc(O)cc1O)c1ccc2c(c1)OCO2	LANA-H2B inh 56

Screening results from PubChem.
